± gives the standard deviation of the averaged measurements. In all, about 33,000 sequences were measured (“E-score (rank enrichment, -0.5 to 0.5)”: median about -0.0028, highest 2% from about 0.23 on). Many of the other results were omitted from the sample, so the highest values are more common in it than they were.
Each sequence was assayed on 2Sb-muMax20 (muMax20 with two 1,3-bis(methyl)benzene Cys staples, A13C/A17C and Q88C/A92C, C-terminal Lys) (assay: PBM 8-mer E-score (E-score (rank enrichment, -0.5 to 0.5)); higher = stronger preferential binding).
Experimental: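 Protein binding microarray (universal PBM chip covering all 10-mers in fixed probe flanks) with chemically synthesized human Max(13-93) bHLH-LZ analogs (not full-length Max) bearing noncanonical residues (hArg, Tha, Aib, Nle at 65) and aromatic Cys staples. Read-out per 8-mer (and its reverse complement): E-score (rank-based enrichment, -0.5 to 0.5) and Z-score of median probe intensity.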

| Sequence | PBM 8-mer E-score |
| --- | --- |
| GGCCACAA | -0.0539 ± 0.0061 |
| AATTGTAG | 0.0147 ± 0.034 |
| GATGAATA | 0.246 ± 0.059 |
| CGAGTTAA | 0.0575 ± 0.082 |
| TCACCCCA | 0.368 ± 0.011 |
| CAAGGGAA | -0.0769 ± 0.018 |
| TACGTGAA | 0.0248 ± 0.06 |
| CTATTATA | 0.0823 ± 0.013 |
| CAACATGG | 0.138 ± 0.066 |
| CTTGGAAC | 0.128 ± 0.018 |
| GGATTGTA | 0.156 ± 0.046 |
| ATAATTGA | 0.258 ± 0.029 |
| ATATTTAC | 0.22 ± 0.028 |
| AGCAGAGG | -0.0143 ± 0.0075 |
| CAGTTGAA | 0.0124 ± 0.054 |
| CGATATAG | 0.00229 ± 0.039 |
| AAGAATCG | 0.202 ± 0.011 |
| CAATTCCG | -0.0516 ± 0.045 |
| AATCCCGT | -0.000655 ± 0.018 |
| ACCCCAGC | 0.162 ± 0.054 |
| AGTGGGCC | -0.212 ± 0.019 |
| GGACACAC | -0.0301 ± 0.051 |
| CCTGAGCC | -0.241 ± 0.074 |
| ATCAAGCA | -0.0166 ± 0.023 |
| AGAACCAG | -0.11 ± 0.019 |

| Sequence | PBM 8-mer E-score |
| --- | --- |
| TCGAAAGA | 0.0439 ± 0.024 |
| CGAATCAA | 0.2677 ± 0.00054 |
| ATAAAAAT | 0.136 ± 0.028 |
| CAACGTGG | 0.11 ± 0.044 |
| AAGCTAGG | -0.00121 ± 0.038 |
| GCTACATA | -0.0387 ± 0.017 |
| AGGTAAAG | 0.2635 ± 0.0021 |
| CATTAGAA | 0.00421 ± 0.034 |
| AAATATAC | 0.138 ± 0.019 |
| GTTTCTTA | 0.0179 ± 0.046 |
| AGCTCAAG | -0.0222 ± 0.065 |
| GCCTAACA | 0.0954 ± 0.1 |
| AGCGAAAA | 0.212 ± 0.006 |
| GATCAACA | -0.139 ± 0.023 |
| ATATATCA | 0.18 ± 0.048 |
| AATGTATA | 0.269 ± 0.02 |
| CTAAGGGC | -0.156 ± 0.055 |
| AGTTATCC | 0.119 ± 0.035 |
| TGGAATAA | 0.0314 ± 0.022 |
| TACATAAA | 0.242 ± 0.046 |
| CCCCGCCA | 0.309 ± 0.031 |
| ACATCGGT | -0.142 ± 0.022 |
| ATGGTTAC | -0.0452 ± 0.019 |
| GCAACACC | 0.0523 ± 0.023 |
| CCCTATTA | 0.0897 ± 0.046 |

| Sequence | PBM 8-mer E-score |
| --- | --- |
| AAATAGAT | 0.24 ± 0.044 |
| GAAAACAA | 0.244 ± 0.069 |
| GGCCCATA | -0.0795 ± 0.036 |
| AAGTGGGT | 0.1 ± 0.0081 |
| CCCACTCC | 0.241 ± 0.017 |
| AGGGGATA | 0.303 ± 0.046 |
| CACGTGAC | 0.386 ± 0.011 |
| CATAATAG | 0.258 ± 0.0042 |
| GGAGGTTA | 0.0654 ± 0.011 |
| AACCCAAA | 0.0368 ± 0.14 |
| AGTGGTAT | 0.0204 ± 0.062 |
| ACCCCTCC | 0.258 ± 0.052 |
| AATAGCAT | 0.262 ± 0.023 |
| CCTATAGC | 0.264 ± 0.036 |
| ATGTCGCG | -0.163 ± 0.042 |
| CCACATCC | 0.00851 ± 0.069 |
| AACGTGCA | 0.0984 ± 0.068 |
| AAACCGGG | 0.0468 ± 0.0036 |
| ACATGTGG | 0.246 ± 0.04 |
| TCCTGGCA | -0.0907 ± 0.03 |
| CAATAACG | 0.105 ± 0.029 |
| AACACGTA | 0.112 ± 0.046 |
| GGATCTTA | -0.014 ± 0.071 |
| AGCGGTAA | -0.128 ± 0.0078 |
| ATAGTAAT | 0.0828 ± 0.014 |

| Sequence | PBM 8-mer E-score |
| --- | --- |
| ATTAATAC | 0.241 ± 0.012 |
| GTTGTCTA | -0.0541 ± 0.029 |
| GCTCATTA | 0.155 ± 0.098 |
| AACGAGAT | -0.0543 ± 0.025 |
| ACCGCGGT | -0.115 ± 0.037 |
| AGCACCTC | 0.00592 ± 0.042 |
| TAACTAGA | 0.238 ± 0.031 |
| CACCCATA | 0.21 ± 0.0057 |
| ATTACACC | 0.254 ± 0.06 |
| ACGTTATA | 0.105 ± 0.0054 |
| AGTATCTA | 0.329 ± 0.0077 |
| AGATTATG | -0.0162 ± 0.068 |
| ACATCATA | 0.243 ± 0.0089 |
| ACAGTACC | -0.0999 ± 0.06 |
| TCTCCGCA | -0.148 ± 0.043 |
| AATGGCGT | 0.0723 ± 0.025 |
| GCGAACCA | -0.037 ± 0.021 |
| CCGCCCGG | -0.235 ± 0.023 |
| CAGACGTA | -0.0519 ± 0.083 |
| AGTATAAC | -0.0733 ± 0.029 |
| AAACCCTA | 0.244 ± 0.089 |
| GTCGATTA | -0.0254 ± 0.015 |
| ATCGGGTG | -0.0686 ± 0.0025 |
| CCCACCCG | 0.335 ± 0.042 |
| ATATCGAC | 0.0358 ± 0.012 |

| Sequence | PBM 8-mer E-score |
| --- | --- |
| CATTCATA | 0.264 ± 0.046 |
| GGGATCCC | -0.2 ± 0.043 |
| AATATGAG | -0.034 ± 0.019 |
| CGGCACAG | -0.151 ± 0.028 |
| AGTAAGTA | 0.126 ± 0.027 |
| GACTCAGA | -0.115 ± 0.064 |
| CGGCGCAA | -0.0906 ± 0.015 |
| GGTATCTA | 0.0221 ± 0.013 |
| AGCAGCGA | -0.182 ± 0.0055 |
| AACAAGTA | -0.0361 ± 0.0029 |
| CGTTAACC | 0.0325 ± 0.077 |
| ACGGGTAA | 0.0152 ± 0.05 |
| ATTGCATG | 0.13 ± 0.006 |
| ATAAGTAT | 0.125 ± 0.033 |
| CCTGCACC | -0.0811 ± 0.0012 |
| ATGTAACG | 0.0488 ± 0.0084 |
| ACCTATAT | 0.233 ± 0.0084 |
| CGTATACC | -0.123 ± 0.0037 |
| CTAACTAA | 0.0585 ± 0.065 |
| TGTGCACA | -0.0483 ± 0.071 |
| CCTATATC | 0.0672 ± 0.019 |
| ATTACAGC | 0.0657 ± 0.05 |
| CGCCGCCC | -0.0329 ± 0.11 |
| AGGTGGAA | -0.00713 ± 0.04 |
| AATTATTA | 0.18 ± 0.032 |

| Sequence | PBM 8-mer E-score |
| --- | --- |
| ACGTGATA | 0.244 ± 0.05 |
| GAGTGGGA | -0.0417 ± 0.045 |
| TCATCAAA | -0.124 ± 0.034 |
| ATCACCCA | 0.0137 ± 0.037 |
| GAACACCC | -0.145 ± 0.022 |
| AGTCGCCC | -0.0113 ± 0.15 |
| GCGGAAGA | -0.0695 ± 0.055 |
| ACGTACGT | 0.0796 ± 0.0024 |
| CTCCCCAC | 0.292 ± 0.041 |
| CCGTGATA | -0.132 ± 0.043 |
| CCCCACCG | 0.11 ± 0.1 |
| AGCGATCG | 0.235 ± 0.0084 |
| GGTTTATA | 0.047 ± 0.079 |
| AGCGTCAA | -0.0167 ± 0.026 |
| ACCAGGCC | -0.168 ± 0.022 |
| GTCGAGAC | 0.0609 ± 0.045 |
| AGAAATAG | 0.232 ± 0.034 |
| ATAAACAC | 0.0999 ± 0.056 |
| CACGCGTC | 0.2 ± 0.0088 |
| AATAGGGC | -0.00932 ± 0.054 |
| CCCCCGCC | -0.0601 ± 0.073 |
| CTTCATAC | 0.0955 ± 0.029 |
| TAGTATGA | 0.233 ± 0.017 |
| AGTATTAA | 0.206 ± 0.061 |
| GGAGGACA | -0.0957 ± 0.0057 |

| Sequence | PBM 8-mer E-score |
| --- | --- |
| AATCACGA | -0.0273 ± 0.0012 |
| ATTACAGA | -0.121 ± 0.03 |
| ACAAATGG | 0.266 ± 0.032 |
| AATCAACA | 0.308 ± 0.015 |
| ACCTTAAG | -0.0585 ± 0.037 |
| CGCCCCCC | -0.286 ± 0.14 |
| AATGCAAG | 0.134 ± 0.016 |
| CTAACAAA | 0.144 ± 0.04 |
| AGAATTGA | -0.00649 ± 0.005 |
| AGCAGACA | -0.0463 ± 0.0083 |
| AAACTAGA | 0.08188 ± 0.00023 |
| CCCCACAC | 0.19 ± 0.13 |
| CTGATATA | 0.0373 ± 0.023 |
| ATAATGGA | 0.185 ± 0.0033 |
| AACTGTCG | -0.138 ± 0.016 |
| CACAGCAA | 0.0823 ± 0.098 |
| CCCTACGC | 0.0539 ± 0.023 |
| CGGCAAAG | -0.127 ± 0.016 |
| ATAGGCAG | 0.165 ± 0.037 |
| ACAGCAAT | 0.0979 ± 0.018 |
| CGGTAAGA | 0.00167 ± 0.075 |
| TGCCCAAA | -0.17 ± 0.028 |
| CCGCTGTA | -0.00727 ± 0.018 |

From the supplement of paper PMC12636033
